Data reported in PubChem BioAssay (EPA / NIEHS).
“And” between values parts separate entries of the source, which are not always exact repeats. Equal values may be shown once. More than one record can exist for a structure, and the calls need not agree. The source made the active and inactive calls. The calls were made as follows: active = hit-call score of the fitted dose curve at least 0.9, where 1 is the maximum; inactive = score below 0.9.

Assays:
[1] = biological target: Bile acid receptor (Homo sapiens) (UniProt Q96RI1); assay: ATG_IR1_CIS: Attagene CIS-FACTORIAL HepG2 Assay for human Nuclear Receptor Subfamily 1 Group H Member 4 (NR1H4), IR1 submotif (AID 2282946); details: IR1 reporter transcription, actives raise or lower the signal
Chain of Bile acid receptor (Homo sapiens) (Q96RI1 whole entry, looked up): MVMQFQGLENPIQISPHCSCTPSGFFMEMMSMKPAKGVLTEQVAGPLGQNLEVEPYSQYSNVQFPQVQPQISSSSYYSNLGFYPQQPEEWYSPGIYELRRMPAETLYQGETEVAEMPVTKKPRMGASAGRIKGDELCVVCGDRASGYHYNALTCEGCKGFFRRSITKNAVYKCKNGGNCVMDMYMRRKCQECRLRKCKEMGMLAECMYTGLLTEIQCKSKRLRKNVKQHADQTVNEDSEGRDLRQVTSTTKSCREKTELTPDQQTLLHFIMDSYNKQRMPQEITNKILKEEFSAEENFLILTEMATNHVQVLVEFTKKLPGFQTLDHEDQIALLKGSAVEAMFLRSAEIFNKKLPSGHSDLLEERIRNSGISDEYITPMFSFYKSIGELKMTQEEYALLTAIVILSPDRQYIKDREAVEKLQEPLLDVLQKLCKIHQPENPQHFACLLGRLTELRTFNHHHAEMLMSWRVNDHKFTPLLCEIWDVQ
In short: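 Transient MRTU transfection, HepG2; 24 h dosing; RNA → RT-PCR → 6-FAM primer extension → HpaI digest → capillary electrophoresis fluorescence. Gain/loss of signal fitted relative to DMSO.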

[2] = ATG_GRE_CIS: Attagene CIS-FACTORIAL HepG2 Assay for human Glucocorticoid Response Elements (GRE) (AID 2282947); details: HepG2 GRE cis-reporter, Attagene multiplex mRNA; actives raise or lower the signal
In short: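 Following 24 h chemical exposure of transiently transfected HepG2 cells, total RNA was reverse-transcribed and reporter cDNA amplified, fluorescently labelled and sized by capillary electrophoresis. Signal gain or loss was fitted relative to DMSO vehicle.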

[3] = ATG_ISRE_CIS: Attagene CIS-FACTORIAL HepG2 Assay for human Interferon Regulatory Factor 1 (IRF1) binding to an Interferon-Stimulated Response Element (ISRE) (AID 2282948); details: HepG2 ISRE cis-reporter (Attagene), mRNA transcription readout; actives raise or lower the signal
In short: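 Transfected HepG2 (multiple reporter transcription units, cis elements) dosed 24 h. RNA → oligo(dT) RT → PCR → 6-FAM primer extension → HpaI → CE. DMSO = negative control/baseline.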

[4] = ATG_M_32_CIS: Attagene CIS-FACTORIAL HepG2 Assay for M32 Transcription Factor (Internal Marker) (AID 2282949); details: HepG2 Attagene cis-factorial M32 reporter, mRNA; actives raise or lower the signal;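 also: background control marker of the multiplexed CIS panel rather than a real target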
In short: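 HepG2 cells transiently transfected with multiplexed cis-regulated reporter units, dosed 24 h. Reporter mRNA quantified by RT-PCR, 6-FAM labelling, HpaI digestion and capillary electrophoresis; bidirectional fit vs DMSO.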

[5] = biological target: Hypoxia-inducible factor 1-alpha (Homo sapiens) (UniProt Q16665); assay: ATG_HIF1a_CIS: Attagene CIS-FACTORIAL HepG2 Assay for human Hypoxia Inducible Factor 1 (HIF1A) (AID 2282951); details: HepG2 Attagene cis-factorial HIF1a reporter transcription; actives raise or lower the signal
Chain of Hypoxia-inducible factor 1-alpha (Homo sapiens) (Q16665 whole entry, looked up): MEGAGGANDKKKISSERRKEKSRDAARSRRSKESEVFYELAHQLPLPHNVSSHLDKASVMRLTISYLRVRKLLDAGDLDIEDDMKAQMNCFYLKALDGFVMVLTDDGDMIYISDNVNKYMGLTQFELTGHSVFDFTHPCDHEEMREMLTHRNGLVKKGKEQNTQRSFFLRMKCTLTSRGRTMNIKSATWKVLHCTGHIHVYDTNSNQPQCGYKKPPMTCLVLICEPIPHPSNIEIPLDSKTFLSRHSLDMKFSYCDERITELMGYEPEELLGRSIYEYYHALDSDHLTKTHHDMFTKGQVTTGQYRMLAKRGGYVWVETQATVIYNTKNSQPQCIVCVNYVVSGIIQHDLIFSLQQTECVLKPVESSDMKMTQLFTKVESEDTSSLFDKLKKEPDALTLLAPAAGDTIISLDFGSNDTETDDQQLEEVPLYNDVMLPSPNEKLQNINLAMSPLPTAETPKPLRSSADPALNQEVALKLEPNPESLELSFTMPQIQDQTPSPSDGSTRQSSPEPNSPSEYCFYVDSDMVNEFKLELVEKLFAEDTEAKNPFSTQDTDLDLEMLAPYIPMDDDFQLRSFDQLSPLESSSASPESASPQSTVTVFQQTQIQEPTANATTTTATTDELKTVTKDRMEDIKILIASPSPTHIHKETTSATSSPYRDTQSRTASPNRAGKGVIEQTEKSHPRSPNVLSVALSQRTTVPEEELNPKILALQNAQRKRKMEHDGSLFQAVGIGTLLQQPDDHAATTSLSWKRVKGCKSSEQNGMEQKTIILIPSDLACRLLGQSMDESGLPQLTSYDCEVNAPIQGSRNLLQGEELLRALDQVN
In short: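 Measures endogenous transcription-factor activity through cis-regulated reporter mRNA in HepG2. Cells dosed 24 h; transcripts quantified by RT-PCR with 6-FAM-labelled products separated by capillary electrophoresis; DMSO serves as negative control.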

[6] = biological target: Hepatocyte nuclear factor 6 (Homo sapiens) (UniProt Q9UBC0); assay: ATG_HNF6_CIS: Attagene CIS-FACTORIAL HepG2 Assay for human Hepatocyte Nuclear Factor 6 (HNF6) (AID 2282952); details: HepG2 Attagene cis-factorial HNF6 reporter transcription; actives raise or lower the signal
Chain of Hepatocyte nuclear factor 6 (Homo sapiens) (Q9UBC0 whole entry, looked up): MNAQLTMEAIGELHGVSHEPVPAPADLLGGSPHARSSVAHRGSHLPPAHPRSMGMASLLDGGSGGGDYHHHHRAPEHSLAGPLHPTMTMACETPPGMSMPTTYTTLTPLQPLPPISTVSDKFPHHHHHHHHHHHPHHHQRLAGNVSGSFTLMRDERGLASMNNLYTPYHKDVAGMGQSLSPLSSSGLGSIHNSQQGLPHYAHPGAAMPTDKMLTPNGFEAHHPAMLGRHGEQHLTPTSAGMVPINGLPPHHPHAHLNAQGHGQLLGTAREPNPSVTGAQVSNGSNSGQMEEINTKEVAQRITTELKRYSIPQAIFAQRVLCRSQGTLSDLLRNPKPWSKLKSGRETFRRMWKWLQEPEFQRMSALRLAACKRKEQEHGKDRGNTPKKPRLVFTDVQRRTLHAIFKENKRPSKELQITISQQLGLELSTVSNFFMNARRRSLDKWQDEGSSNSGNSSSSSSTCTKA
In short: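 HepG2, transient MRTU transfection (cis promoters); 24 h chemical exposure; total RNA → oligo(dT) RT → PCR → 6-FAM labelling → HpaI cut → CE; bidirectional fit vs DMSO.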

[7] = biological target: Heat shock factor protein 1 (Homo sapiens) (UniProt Q00613); assay: ATG_HSE_CIS: Attagene CIS-FACTORIAL HepG2 Assay for human Heat Shock Transcription Factor 1 (HSE) (AID 2282953); details: HepG2 HSE cis-reporter, Attagene RNA transcription; actives raise or lower the signal
Chain of Heat shock factor protein 1 (Homo sapiens) (Q00613 whole entry, looked up): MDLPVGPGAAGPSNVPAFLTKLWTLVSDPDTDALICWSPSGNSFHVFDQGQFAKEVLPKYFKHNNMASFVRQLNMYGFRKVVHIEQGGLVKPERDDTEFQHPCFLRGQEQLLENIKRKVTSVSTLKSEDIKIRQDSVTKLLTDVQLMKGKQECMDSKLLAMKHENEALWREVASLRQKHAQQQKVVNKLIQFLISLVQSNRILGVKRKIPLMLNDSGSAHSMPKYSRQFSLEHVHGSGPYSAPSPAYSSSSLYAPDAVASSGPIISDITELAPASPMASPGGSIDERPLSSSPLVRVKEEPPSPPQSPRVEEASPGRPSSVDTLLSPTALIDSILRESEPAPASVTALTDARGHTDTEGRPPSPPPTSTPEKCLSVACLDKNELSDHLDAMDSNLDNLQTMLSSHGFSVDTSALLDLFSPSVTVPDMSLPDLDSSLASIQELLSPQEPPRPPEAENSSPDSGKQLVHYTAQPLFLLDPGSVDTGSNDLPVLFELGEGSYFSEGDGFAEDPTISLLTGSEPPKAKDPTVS
In short: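 HepG2 cells transiently transfected with multiple reporter transcription units under cis-regulatory promoter control, measuring endogenous transcription factor activity. After 24 h chemical exposure, reporter mRNA quantified by RT-PCR, fluorescent labelling, HpaI digestion and capillary electrophoresis; bidirectional fit versus DMSO.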

[8] = ATG_MRE_CIS: Attagene CIS-FACTORIAL HepG2 Assay for human Metal Responsive Element (MRE) (AID 2282954); details: HepG2 MRE cis-reporter transcription, Attagene multiplex; actives raise or lower the signal
In short: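 Step one: transfect HepG2 with cis-regulated reporter units. Step two: dose 24 h. Step three: isolate RNA, RT-PCR, 6-FAM label, HpaI digest, capillary electrophoresis. Fit bidirectionally to DMSO.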

[9] = ATG_PBREM_CIS: Attagene CIS-FACTORIAL HepG2 Assay for human Phenobarbital-responsive Enhancer Module (PBREM) (AID 2282955); details: HepG2 PBREM cis-reporter, Attagene multiplexed transcription; actives raise or lower the signal
In short: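 Fluorescence of labelled reporter cDNA fragments, resolved by capillary electrophoresis, gives mRNA induction in transfected HepG2 cells treated for 24 h; DMSO serves as negative control and baseline.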

[10] = ATG_M_06_CIS: Attagene CIS-FACTORIAL HepG2 Assay for M06 Transcription Factor (Internal Marker) (AID 2282950); details: HepG2 Attagene CIS-FACTORIAL M06 internal marker reporter; actives raise or lower the signal
In short: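 HepG2 cells transiently transfected with cis-regulated multiple reporter transcription units were exposed to chemical for 24 h; reporter mRNA was quantified by RT-PCR, 6-FAM primer labelling, HpaI digestion and capillary electrophoresis, fitted bidirectionally against DMSO.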

Measured: AC50

O=C(c1ccccc1)C1CCCCC1
inactive: [1] | [2] | [3] | [4] | [5] | [6] | [7] | [8] | [9]
active: [9] 53.2 µM

CCCN(CCC)c1c([N+](=O)[O-])cc(C(F)(F)F)c(N)c1[N+](=O)[O-]
active: [5] 13 µM | [6] 50 µM | [7] 81 µM | [8] 32.5 µM | [9] 29.7 µM
inactive: [1] | [2] | [3] | [4] | [10]

O=C(O)C1(C(=O)Nc2ccc(Cl)cc2Cl)CC1
inactive: [1] | [3] | [4] | [5] | [6] | [7] | [8] | [9]

CCN(Cc1c(F)cccc1Cl)c1c([N+](=O)[O-])cc(C(F)(F)F)cc1[N+](=O)[O-]
active: [9] 7.72 µM
inactive: [1] | [3] | [4] | [5] | [6] | [7] | [8]

CC(=O)S[C@@H]1CC2=CC(=O)CC[C@]2(C)[C@H]2CC[C@@]3(C)[C@@H](CC[C@@]34CCC(=O)O4)[C@H]12
active: [3] 48.9 µM and 26.1 µM and 48.1 µM | [7] 171 µM | [8] 76.9 µM [middle of 4 runs]
inactive: [2] | [3] | [4] | [10] | [5] | [6] | [7] | [8] | [9]

S=C(S)NCCNC(=S)S.[Mn+2].[S-]C([S-])=NCCN=C([S-])[S-].[Zn+2]
active: [3] 9.92 µM and 10.9 µM and 50 µM | [5] 18.3 µM and 976 nM
inactive: [2] | [3] | [4] | [5] | [6] | [7] | [8]

CCCCC(CC)COC(=O)c1ccccc1C(=O)O (stereo not drawn)
inactive: [2] | [3] | [4] | [5] | [6] | [7] | [8] | [9]

C#C[C@]1(O)CC[C@H]2[C@@H]3CCC4=CC(=O)CC[C@@H]4[C@H]3CC[C@@]21CC
active: [5] 3.15 µM
inactive: [2] | [3] | [4] | [5] | [6] | [8]

c1ccc(Nc2ccccc2)cc1
active: [5] 100 µM
inactive: [3] | [4] | [10] | [5] | [6] | [7] | [8] | [9]

CCNc1nc(N)nc(Cl)n1
inactive: [3] | [4] | [5] | [6] | [7] | [8] | [9]

CCCOC(=O)NCCCN(C)C
inactive: [3] | [4] | [5] | [6] | [8] | [9]

CCCCC(CC)CN1C(=O)C2C3C=CC(C3)C2C1=O (stereo not drawn)
inactive: [2] | [3] | [4] | [10] | [6] | [7]
active: [5] 50 µM | [8] 68.5 µM | [9] 50 µM

C=CCOC(Cn1ccnc1)c1ccc(Cl)cc1Cl (stereo not drawn)
active: [5] 17.4 µM | [7] 84.4 µM | [8] 24.5 µM
inactive: [2] | [3] | [4] | [10] | [6] | [9]

CN(C)C(=O)Nc1ccc(Cl)c(Cl)c1
active: [5] 62.6 µM | [8] 77.4 µM
inactive: [2] | [3] | [4] | [5] | [6] | [7] | [8] | [9]

CSC(=O)c1cccc2nnsc12
inactive: [2] | [3] | [4] | [5] | [6] | [7] | [8] | [9]

CCOC(=O)NCCOc1ccc(Oc2ccccc2)cc1
active: [1] 88.9 µM | [5] 86 µM | [7] 78.1 µM | [8] 66.2 µM | [9] 50 µM
inactive: [3] | [4] | [6]

CCCCOCCOCCOCc1cc2c(cc1CCC)OCO2
active: [9] 8.08 µM
inactive: [1] | [3] | [4] | [5] | [6] | [7] | [8]

CC(C)(c1ccc(O)cc1)c1ccc(O)cc1
active: [3] 142 µM [middle of 5 runs] | [5] 179 µM | [6] 45.7 µM | [7] 153 µM [middle of 6 runs]
inactive: [3] | [4] | [10] | [5] | [6] | [7] | [8] | [9]

CC1(C)C(C=C(Cl)Cl)C1C(=O)OCc1cccc(Oc2ccccc2)c1 (stereo not drawn)
inactive: [2] | [3] | [4] | [10] | [5] | [6] | [7] | [8] | [9]

CCCCCOC(=O)COc1cc(N2C(=O)C3=C(CCCC3)C2=O)c(F)cc1Cl
active: [7] 87.6 µM
inactive: [2] | [3] | [4] | [5] | [6] | [8]

COC(=O)c1ccc(I)cc1S(=O)(=O)NC(=O)Nc1nc(C)nc(OC)n1
inactive: [2] | [3] | [4] | [5] | [6] | [7] | [8] | [9]

O=C(O)c1ccccc1
inactive: [3] | [4] | [5] | [6] | [8] | [9]

CC(=O)[C@H]1CC[C@H]2[C@@H]3CCC4=CC(=O)CC[C@]4(C)[C@H]3CC[C@]12C
active: [3] 46.4 µM | [6] 182 µM | [7] 60 µM and 149 µM | [8] 33.4 µM and 38.9 µM and 117 µM
inactive: [3] | [4] | [10] | [6] | [7] | [8]

COC(=O)c1ccccc1C(=O)O
inactive: [2] | [3] | [4] | [10] | [5] | [6] | [7] | [8] | [9]

CCCN(CCC)C(=O)SCC
inactive: [2] | [3] | [4] | [10] | [5] | [6] | [7] | [8] | [9]

S=C([S-])NCCNC(=S)[S-].[Mn+2]
inactive: [2] | [3] | [4] | [5] | [6] | [7] | [8]

CCCCCCC(C)OC(=O)COc1nc(F)c(Cl)c(N)c1Cl (stereo not drawn)
inactive: [3] | [4] | [5] | [6] | [7] | [8]

CCOC(=O)COc1cc(-n2ncc(C(F)(F)F)c(C)c2=O)c(F)cc1Cl
inactive: [2] | [3] | [4] | [5] | [6] | [7] | [8] | [9]

N[C@@H](Cc1cc(I)c(Oc2ccc(O)c(I)c2)c(I)c1)C(=O)O
active: [5] 16.3 µM and 19.5 µM and 1.93 µM | [7] 107 µM and 160 µM | [8] 50.6 µM and 23.7 µM and 94 µM | [9] 24.4 µM
inactive: [2] | [3] | [4] | [5] | [6] | [7] | [8] | [9]

CCSC(=O)N(CC(C)C)CC(C)C
inactive: [2] | [3] | [4] | [10] | [5] | [6] | [7] | [8] | [9]

COCCO
inactive: [2] | [3] | [4] | [5] | [6] | [7] | [8] | [9]

COc1c(Cl)ccc(Cl)c1C(=O)O
inactive: [3] | [4] | [5] | [6] | [7] | [8] | [9]
